PubChem BioAssay AID1159580 (chemical genetic matrix, 2015)
“And” between values parts separate entries of the source, which are not always exact repeats. Equal values may be shown once. In all, about 5,500 compounds went through this assay and about 2,000 (36%) were called active. Inconclusive results (about 18%) are left out. Rule as the data show it: active = normalized growth mostly below about 0.91 (no sharp cut-off); inconclusive = no clear call, values can overlap the other calls; inactive = mostly above about 0.92. Some of the results follow.

Test: chemical genetic growth profiling, strain panel (AID 1159580);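 also: tested at 20 µM; growth read once vehicle control cultures reached saturation at 30 °C; 1 = growth at the plate median or of vehicle wells; lower values mean less growth of the strain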
Conditions: growth OD

Measured: normalized growth

C/C=C(/C)C(=O)O[C@H]1CC[C@@]2(C)[C@@H]3CC[C@H]4[C@]5(O)C[C@H](O)[C@@]6(O)[C@@H](CN7C[C@@H](C)CC[C@H]7[C@@]6(C)O)[C@]5(O)C[C@@]42O[C@]13O
inactive: S. cerevisiae deletion strains, locus YBR021W, strain FUR4, hits give low values 1 | S. cerevisiae deletion strains, locus YBR229C, strain ROT2, hits give low values 1.01 | S. cerevisiae deletion strains, locus YCL029C, strain bik1, hits give low values 0.988 | S. cerevisiae deletion strains, locus YDL035C, strain GPR1, hits give low values 0.991 | S. cerevisiae deletion strains, locus YDL074C, strain BRE1, hits give low values 0.981 | S. cerevisiae deletion strains, locus YDL101C, strain DUN1, hits give low values 1.02 | S. cerevisiae deletion strains, locus YDL185W, strain tfp1, hits give low values 0.966 | S. cerevisiae deletion strains, locus YDL192W, strain arf1, hits give low values 0.966 | S. cerevisiae deletion strains, locus YDR101C, strain arx1, hits give low values 0.981 | S. cerevisiae deletion strains, locus YDR162C, strain NBP2, hits give low values 1.05 | S. cerevisiae deletion strains, locus YDR318W, strain mcm21, hits give low values 0.987 | S. cerevisiae deletion strains, locus YDR388W, hits give low values 0.98 | S. cerevisiae deletion strains, locus YDR502C, strain sam2, hits give low values 0.988 | S. cerevisiae deletion strains, locus YEL061C, strain CIN8, hits give low values 1 | S. cerevisiae deletion strains, locus YER110C, hits give low values 0.964 | S. cerevisiae deletion strains, locus YER155C, strain BEM2, hits give low values 1 | S. cerevisiae deletion strains, locus YER167W, strain BCK2, hits give low values 0.995 | S. cerevisiae deletion strains, locus YGL078C, strain dbp3, hits give low values 0.993 | S. cerevisiae deletion strains, locus YGL086W, strain mad1, hits give low values 0.975 | S. cerevisiae deletion strains, locus YGL248W, strain PDE1, hits give low values 1.03 | S. cerevisiae deletion strains, locus YGR078C, strain PAC10, hits give low values 1.05 | S. cerevisiae deletion strains, locus YGR135W, strain pre9, hits give low values 0.993 | S. cerevisiae deletion strains, locus YGR252W, strain gcn5, hits give low values 1.11 | S. cerevisiae deletion strains, locus YHR030C, strain SLT2, hits give low values 0.988 and 0.996 | S. cerevisiae deletion strains, locus YHR079C, strain IRE1 (second series), hits give low values 0.969 | S. cerevisiae deletion strains, locus YHR079C, strain IRE1, hits give low values 0.969 | S. cerevisiae deletion strains, locus YHR094C, strain hxt1, hits give low values 0.981 | S. cerevisiae deletion strains, locus YHR129C, strain ARP1, hits give low values 0.996 | S. cerevisiae deletion strains, locus YHR200W, strain rpn10, hits give low values 0.964 | S. cerevisiae deletion strains, locus YIL066C, strain RNR3, hits give low values 1.01 | S. cerevisiae deletion strains, locus YIL073C, strain SPO22, hits give low values 0.949 | S. cerevisiae deletion strains, locus YIL125W, strain kgd1, hits give low values 1 | S. cerevisiae deletion strains, locus YIR030C, strain dcg1, hits give low values 0.977 | S. cerevisiae deletion strains, locus YJL095W, strain BCK1, hits give low values 1.05 and 0.999 | S. cerevisiae deletion strains, locus YJL134W, strain LCB3, hits give low values 0.996 | S. cerevisiae deletion strains, locus YJL168C, strain set2, hits give low values 0.982 | S. cerevisiae deletion strains, locus YJL187C, strain SWE1 (second series), hits give low values 1.07 | S. cerevisiae deletion strains, locus YJR043C, strain POL32, hits give low values 1.02 | S. cerevisiae deletion strains, locus YJR066W, strain TOR1, hits give low values 0.928 | S. cerevisiae deletion strains, locus YKL009W, strain mrt4, hits give low values 0.948 | S. cerevisiae deletion strains, locus YKL068W, hits give low values 0.987 | S. cerevisiae deletion strains, locus YKL085W, strain MDH1 (second series), hits give low values 0.979 | S. cerevisiae deletion strains, locus YKL085W, strain MDH1, hits give low values 0.979 | S. cerevisiae deletion strains, locus YKR001C, strain vps1, hits give low values 0.965 | S. cerevisiae deletion strains, locus YLR039C, strain RIC1, hits give low values 0.908 | S. cerevisiae deletion strains, locus YLR058C, strain SHM2, hits give low values 1.01 | S. cerevisiae deletion strains, locus YLR102C, strain apc9, hits give low values 0.975 | S. cerevisiae deletion strains, locus YLR113W, strain HOG1, hits give low values 0.995 | S. cerevisiae deletion strains, locus YLR262C, strain YPT6, hits give low values 0.934 | S. cerevisiae deletion strains, locus YLR268W, strain sec22, hits give low values 0.97 | S. cerevisiae deletion strains, locus YLR330W, strain CHS5, hits give low values 0.986 | S. cerevisiae deletion strains, locus YLR342W, strain FKS1 (second series), hits give low values 1.05 | S. cerevisiae deletion strains, locus YLR371W, strain rom2, hits give low values 0.982 | S. cerevisiae deletion strains, locus YLR418C, strain cdc73, hits give low values 0.988 | S. cerevisiae deletion strains, locus YML016C, strain PPZ1, hits give low values 1 | S. cerevisiae deletion strains, locus YML032C, strain rad52, hits give low values 1 | S. cerevisiae deletion strains, locus YML124C, strain tub3, hits give low values 0.984 | S. cerevisiae deletion strains, locus YMR078C, strain ctf18, hits give low values 0.958 | S. cerevisiae deletion strains, locus YMR223W, strain ubp8, hits give low values 1 | S. cerevisiae deletion strains, locus YMR263W, strain SAP30, hits give low values 1.01 | S. cerevisiae deletion strains, locus YMR307W, strain GAS1, hits give low values 1.15 | S. cerevisiae deletion strains, locus YNL067W, strain RPL9B, hits give low values 1.03 | S. cerevisiae deletion strains, locus YNL183C, strain NPR1, hits give low values 0.974 | S. cerevisiae deletion strains, locus YNL233W, strain BNI4, hits give low values 1.03 | S. cerevisiae deletion strains, locus YNL250W, strain rad50, hits give low values 0.962 | S. cerevisiae deletion strains, locus YNL271C, strain bni1, hits give low values 0.994 | S. cerevisiae deletion strains, locus YNL298W, strain CLA4, hits give low values 0.993 | S. cerevisiae deletion strains, locus YNL307C, strain MCK1, hits give low values 0.995 | S. cerevisiae deletion strains, locus YNR052C, strain pop2, hits give low values 1.01 | S. cerevisiae deletion strains, locus YOL012C, strain htz1 0.767 | S. cerevisiae deletion strains, locus YOL147C, strain pex11, hits give low values 0.991 | S. cerevisiae deletion strains, locus YOR061W, strain CKA2, hits give low values 1 | S. cerevisiae deletion strains, locus YOR069W, strain VPS5, hits give low values 0.997 | S. cerevisiae deletion strains, locus YOR136W, strain idh2, hits give low values 0.981 | S. cerevisiae deletion strains, locus YOR144C, strain elg1, hits give low values 1.01 | S. cerevisiae deletion strains, locus YOR184W, strain ser1, hits give low values 0.993 | S. cerevisiae deletion strains, locus YOR231W, strain MKK1, hits give low values 1.01 | S. cerevisiae deletion strains, locus YOR316C, strain cot1, hits give low values 0.98 | S. cerevisiae deletion strains, locus YPL256C, strain CLN2, hits give low values 0.983 | S. cerevisiae deletion strains, locus YPR119W, strain clb2, hits give low values 0.963 | S. cerevisiae deletion strains, locus YPR141C, strain kar3, hits give low values 0.981 | S. cerevisiae deletion strains, locus YPR163C, strain tif3, hits give low values 0.977 | S. cerevisiae deletion strains, locus YPR167C, strain met16, hits give low values 0.957 | S. cerevisiae deletion strains, strain wtn01, hits give low values 0.977 | S. cerevisiae strains, strain wild type, hits give low values 1.01
